# According to publication PMC13541613, “GHT-SELEX demonstrates unexpectedly high intrinsic sequence specificity and complex DNA binding of many human transcription factors”:
# Experiments:
# Assay in all cases: HT-SELEX; 20 mM HEPES pH 7, 140 mM KCl, 5 mM NaCl, 1 mM K2HPO4, 2 mM MgSO4, 100 uM EGTA, ZnSO4, 0.1% Tween20; room temperature, 1 h; high values mean tight binding
# Settings in all cases: protein: ivt; tags: eGFP (N-terminal); dsDNA, one strand shown
# [1] = target: ZNF721 full-length (Homo sapiens, UniProt Q8TF20-2 1-923)
# Method in brief: (§1)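 Bead-immobilised tagged transcription factor (full-length or DNA-binding-domain fragment), made in HEK293 lysate or cell-free extract, was incubated with a randomized 40-base DNA library. Binding was for 1 h at room temperature in HEPES/KCl low-stringency buffer with Tween20. After washing and heat elution, bound DNA was PCR-amplified over successive cycles and Illumina-sequenced (~3 million 60 bp reads per sample). Binding signal is a relative k-mer count in selected reads; higher means tighter binding.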
# [2] = target: ZNF721 DBD1 (Homo sapiens, UniProt Q8TF20-2 29-461)
# Method in brief: as §1
# [3] = target: ZNF721 DBD2 (Homo sapiens, UniProt Q8TF20-2 395-923)
# Method in brief: as §1
# Sequence of ZNF721 full-length (Q8TF20 other isoform, or with tags, fused parts or gaps): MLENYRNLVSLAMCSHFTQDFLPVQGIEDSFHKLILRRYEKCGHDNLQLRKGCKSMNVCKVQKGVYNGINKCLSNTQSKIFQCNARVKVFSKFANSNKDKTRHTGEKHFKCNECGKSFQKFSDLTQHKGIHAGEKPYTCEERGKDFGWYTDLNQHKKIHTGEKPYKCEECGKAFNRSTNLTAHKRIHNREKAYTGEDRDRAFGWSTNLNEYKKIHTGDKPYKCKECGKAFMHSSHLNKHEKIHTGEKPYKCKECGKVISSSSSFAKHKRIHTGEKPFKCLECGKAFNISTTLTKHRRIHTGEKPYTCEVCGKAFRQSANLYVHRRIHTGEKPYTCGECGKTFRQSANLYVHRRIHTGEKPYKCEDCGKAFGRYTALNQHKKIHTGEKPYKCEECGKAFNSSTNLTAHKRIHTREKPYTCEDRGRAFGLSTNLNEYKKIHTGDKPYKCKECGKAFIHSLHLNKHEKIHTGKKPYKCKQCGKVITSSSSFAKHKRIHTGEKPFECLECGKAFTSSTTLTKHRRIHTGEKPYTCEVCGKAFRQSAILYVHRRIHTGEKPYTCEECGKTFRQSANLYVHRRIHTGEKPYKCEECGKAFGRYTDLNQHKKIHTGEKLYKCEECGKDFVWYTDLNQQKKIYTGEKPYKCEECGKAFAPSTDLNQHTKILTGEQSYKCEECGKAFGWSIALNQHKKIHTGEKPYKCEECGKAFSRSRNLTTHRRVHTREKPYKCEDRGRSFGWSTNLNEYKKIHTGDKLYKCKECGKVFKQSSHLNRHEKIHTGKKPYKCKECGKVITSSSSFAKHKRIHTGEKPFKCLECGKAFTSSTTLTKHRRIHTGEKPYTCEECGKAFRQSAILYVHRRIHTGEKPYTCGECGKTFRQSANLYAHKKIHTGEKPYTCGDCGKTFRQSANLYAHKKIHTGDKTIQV
# Sequence of ZNF721 DBD1 (Q8TF20 17-449): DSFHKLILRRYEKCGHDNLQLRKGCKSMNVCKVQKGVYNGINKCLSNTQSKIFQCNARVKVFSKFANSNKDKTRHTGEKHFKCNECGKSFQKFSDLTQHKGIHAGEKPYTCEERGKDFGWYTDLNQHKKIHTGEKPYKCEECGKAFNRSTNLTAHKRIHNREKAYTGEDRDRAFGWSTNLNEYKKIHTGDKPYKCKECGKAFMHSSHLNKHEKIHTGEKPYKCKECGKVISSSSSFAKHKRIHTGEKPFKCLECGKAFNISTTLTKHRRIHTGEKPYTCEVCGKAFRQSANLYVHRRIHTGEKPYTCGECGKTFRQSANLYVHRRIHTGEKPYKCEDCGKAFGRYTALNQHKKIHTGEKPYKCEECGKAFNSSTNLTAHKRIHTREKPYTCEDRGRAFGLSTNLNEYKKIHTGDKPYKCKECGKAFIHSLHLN
# Sequence of ZNF721 DBD2 (Q8TF20 383-911): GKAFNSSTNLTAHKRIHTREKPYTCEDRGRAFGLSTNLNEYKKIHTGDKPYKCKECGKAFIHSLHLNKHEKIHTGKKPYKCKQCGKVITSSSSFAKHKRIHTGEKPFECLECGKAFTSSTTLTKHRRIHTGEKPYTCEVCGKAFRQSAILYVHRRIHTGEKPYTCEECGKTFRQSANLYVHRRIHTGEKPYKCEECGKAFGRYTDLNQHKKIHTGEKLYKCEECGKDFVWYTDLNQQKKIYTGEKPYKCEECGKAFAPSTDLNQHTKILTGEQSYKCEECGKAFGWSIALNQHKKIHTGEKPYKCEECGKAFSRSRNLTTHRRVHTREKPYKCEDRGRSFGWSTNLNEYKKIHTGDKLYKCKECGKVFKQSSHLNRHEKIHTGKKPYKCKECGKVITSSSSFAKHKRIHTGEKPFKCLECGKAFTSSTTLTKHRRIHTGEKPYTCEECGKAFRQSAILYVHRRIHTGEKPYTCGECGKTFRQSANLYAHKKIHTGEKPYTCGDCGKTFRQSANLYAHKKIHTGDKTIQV
sequence,measurement,setting,value
CCACCCGCCC,binding signal,[1],0.235 relative 10-mer count
same,binding signal,[2],0.00922 relative 10-mer count
same,binding signal,[3],0.00443 relative 10-mer count
CCCACCATCC,binding signal,[1],0.152 relative 10-mer count
same,binding signal,[2],0.00647 relative 10-mer count
same,binding signal,[3],0.00527 relative 10-mer count
CTGCTTTTTC,binding signal,[1],0.202 relative 10-mer count
same,binding signal,[2],0.00491 relative 10-mer count
same,binding signal,[3],0.196 relative 10-mer count
CCTCCTCCCC,binding signal,[1],0.169 relative 10-mer count
same,binding signal,[2],0.00881 relative 10-mer count
same,binding signal,[3],0.00527 relative 10-mer count
ACAAAAAAAC,binding signal,[1],0.151 relative 10-mer count
same,binding signal,[2],0.00188 relative 10-mer count
same,binding signal,[3],0.0972 relative 10-mer count
CCCACCCTAC,binding signal,[1],0.114 relative 10-mer count
same,binding signal,[2],0.00748 relative 10-mer count
same,binding signal,[3],0.0116 relative 10-mer count
CCCATCCCCA,binding signal,[1],0.106 relative 10-mer count
same,binding signal,[2],0.00472 relative 10-mer count
same,binding signal,[3],0.00551 relative 10-mer count
CCTCCCCCCC,binding signal,[1],0.236 relative 10-mer count
same,binding signal,[2],0.0115 relative 10-mer count
same,binding signal,[3],0.00707 relative 10-mer count
CCGCCCCCCG,binding signal,[1],0.128 relative 10-mer count
same,binding signal,[2],0.0039 relative 10-mer count
same,binding signal,[3],0.0024 relative 10-mer count
GCCCCCCCAC,binding signal,[1],0.112 relative 10-mer count
same,binding signal,[2],0.0055 relative 10-mer count
same,binding signal,[3],0.00803 relative 10-mer count
CGCCTCCCCC,binding signal,[1],0.126 relative 10-mer count
same,binding signal,[2],0.0061 relative 10-mer count
same,binding signal,[3],0.00336 relative 10-mer count
AAGAAAAAAG,binding signal,[1],0.166 relative 10-mer count
same,binding signal,[2],0.0407 relative 10-mer count
same,binding signal,[3],0.0319 relative 10-mer count
CCAACCACCC,binding signal,[1],0.175 relative 10-mer count
same,binding signal,[2],0.00624 relative 10-mer count
same,binding signal,[3],0.00312 relative 10-mer count
AAAAAAGGCA,binding signal,[1],0.18 relative 10-mer count
same,binding signal,[2],0.00284 relative 10-mer count
same,binding signal,[3],0.13 relative 10-mer count
CACCCGCCCC,binding signal,[1],0.188 relative 10-mer count
same,binding signal,[2],0.0066 relative 10-mer count
same,binding signal,[3],0.00108 relative 10-mer count
CCACCCCAGC,binding signal,[1],0.102 relative 10-mer count
same,binding signal,[2],0.00372 relative 10-mer count
same,binding signal,[3],0.00252 relative 10-mer count
CGTCCCCCCC,binding signal,[1],0.126 relative 10-mer count
same,binding signal,[2],0.00619 relative 10-mer count
same,binding signal,[3],0.00108 relative 10-mer count
CCCCATCCCC,binding signal,[1],0.231 relative 10-mer count
same,binding signal,[2],0.0083 relative 10-mer count
same,binding signal,[3],0.0036 relative 10-mer count
AAAAAGCAGC,binding signal,[1],0.557 relative 10-mer count
same,binding signal,[2],0.00835 relative 10-mer count
same,binding signal,[3],0.477 relative 10-mer count
GCATACCCTA,binding signal,[1],0.202 relative 10-mer count
same,binding signal,[2],0.0231 relative 10-mer count
same,binding signal,[3],0.217 relative 10-mer count
AGCGTACCCT,binding signal,[1],0.204 relative 10-mer count
same,binding signal,[2],0.0586 relative 10-mer count
same,binding signal,[3],0.165 relative 10-mer count
CCACCACCCA,binding signal,[1],0.222 relative 10-mer count
same,binding signal,[2],0.0105 relative 10-mer count
same,binding signal,[3],0.00671 relative 10-mer count
CCCCACCTCC,binding signal,[1],0.24 relative 10-mer count
same,binding signal,[2],0.0128 relative 10-mer count
same,binding signal,[3],0.00575 relative 10-mer count
AAGCAGTACC,binding signal,[1],0.153 relative 10-mer count
same,binding signal,[2],0.0727 relative 10-mer count
same,binding signal,[3],0.0326 relative 10-mer count
CCACACACCC,binding signal,[1],0.105 relative 10-mer count
same,binding signal,[2],0.00321 relative 10-mer count
same,binding signal,[3],0.00312 relative 10-mer count
CTCCCTCCCC,binding signal,[1],0.143 relative 10-mer count
same,binding signal,[2],0.00927 relative 10-mer count
same,binding signal,[3],0.00312 relative 10-mer count
CGAAAAAACA,binding signal,[1],0.153 relative 10-mer count
same,binding signal,[2],0.0022 relative 10-mer count
same,binding signal,[3],0.161 relative 10-mer count
CCCGCCTCCC,binding signal,[1],0.183 relative 10-mer count
same,binding signal,[2],0.00954 relative 10-mer count
same,binding signal,[3],0.00156 relative 10-mer count
CCACCCCCAC,binding signal,[1],0.326 relative 10-mer count
same,binding signal,[2],0.0121 relative 10-mer count
same,binding signal,[3],0.00515 relative 10-mer count
ACGAAAAAAG,binding signal,[1],0.126 relative 10-mer count
same,binding signal,[2],0.0251 relative 10-mer count
same,binding signal,[3],0.0417 relative 10-mer count
ACCGAAAAAA,binding signal,[1],0.104 relative 10-mer count
same,binding signal,[2],0.00949 relative 10-mer count
same,binding signal,[3],0.0485 relative 10-mer count
CTCCCCGCCC,binding signal,[1],0.131 relative 10-mer count
same,binding signal,[2],0.00583 relative 10-mer count
same,binding signal,[3],0.00372 relative 10-mer count
CCCACACCCC,binding signal,[1],0.278 relative 10-mer count
same,binding signal,[2],0.00977 relative 10-mer count
same,binding signal,[3],0.00407 relative 10-mer count
CCCACCCCTA,binding signal,[1],0.119 relative 10-mer count
same,binding signal,[2],0.00431 relative 10-mer count
same,binding signal,[3],0.00324 relative 10-mer count
ACCACCCACC,binding signal,[1],0.242 relative 10-mer count
same,binding signal,[2],0.00945 relative 10-mer count
same,binding signal,[3],0.00875 relative 10-mer count
CCATCCCACC,binding signal,[1],0.138 relative 10-mer count
same,binding signal,[2],0.00697 relative 10-mer count
same,binding signal,[3],0.00575 relative 10-mer count
CCCCCACGCC,binding signal,[1],0.181 relative 10-mer count
same,binding signal,[2],0.00688 relative 10-mer count
same,binding signal,[3],0.00419 relative 10-mer count
CCACCCCCTC,binding signal,[1],0.182 relative 10-mer count
same,binding signal,[2],0.00982 relative 10-mer count
same,binding signal,[3],0.00312 relative 10-mer count
GCCCCCCGCC,binding signal,[1],0.123 relative 10-mer count
same,binding signal,[2],0.00477 relative 10-mer count
same,binding signal,[3],0.003 relative 10-mer count
CACCCACCAC,binding signal,[1],0.196 relative 10-mer count
same,binding signal,[2],0.00949 relative 10-mer count
same,binding signal,[3],0.00779 relative 10-mer count
CGCTTCATAC,binding signal,[1],0.265 relative 10-mer count
same,binding signal,[2],0.363 relative 10-mer count
same,binding signal,[3],0.0012 relative 10-mer count
CTCCACCCCC,binding signal,[1],0.178 relative 10-mer count
same,binding signal,[2],0.00812 relative 10-mer count
same,binding signal,[3],0.00467 relative 10-mer count
TAAAAAAGCA,binding signal,[1],0.179 relative 10-mer count
same,binding signal,[2],0.00816 relative 10-mer count
same,binding signal,[3],0.114 relative 10-mer count
CCGACCACCC,binding signal,[1],0.119 relative 10-mer count
same,binding signal,[2],0.00495 relative 10-mer count
same,binding signal,[3],0.00443 relative 10-mer count
CAGGGGTGGG,binding signal,[1],0.103 relative 10-mer count
same,binding signal,[2],0.00482 relative 10-mer count
same,binding signal,[3],0.00419 relative 10-mer count
CCCTACCCCC,binding signal,[1],0.153 relative 10-mer count
same,binding signal,[2],0.0083 relative 10-mer count
same,binding signal,[3],0.00587 relative 10-mer count
GCCCACCCCC,binding signal,[1],0.215 relative 10-mer count
same,binding signal,[2],0.00876 relative 10-mer count
same,binding signal,[3],0.00779 relative 10-mer count
AAGCGTACCC,binding signal,[1],0.208 relative 10-mer count
same,binding signal,[2],0.104 relative 10-mer count
same,binding signal,[3],0.0138 relative 10-mer count
CCACGCCCCA,binding signal,[1],0.109 relative 10-mer count
same,binding signal,[2],0.00422 relative 10-mer count
same,binding signal,[3],0.0024 relative 10-mer count
AAGGGGTGGG,binding signal,[1],0.102 relative 10-mer count
same,binding signal,[2],0.00546 relative 10-mer count
same,binding signal,[3],0.00395 relative 10-mer count
CTTCATACAC,binding signal,[1],0.291 relative 10-mer count
same,binding signal,[2],0.384 relative 10-mer count
same,binding signal,[3],0.00132 relative 10-mer count
CCCTCCTCCC,binding signal,[1],0.179 relative 10-mer count
same,binding signal,[2],0.00927 relative 10-mer count
same,binding signal,[3],0.00479 relative 10-mer count
CCCGCCGCCC,binding signal,[1],0.194 relative 10-mer count
same,binding signal,[2],0.00532 relative 10-mer count
same,binding signal,[3],0.00192 relative 10-mer count
GTGGGGGGGA,binding signal,[1],0.145 relative 10-mer count
same,binding signal,[2],0.00587 relative 10-mer count
same,binding signal,[3],0.00348 relative 10-mer count
ACGCCCCACC,binding signal,[1],0.11 relative 10-mer count
same,binding signal,[2],0.00271 relative 10-mer count
same,binding signal,[3],0.00431 relative 10-mer count
CGACCCACCC,binding signal,[1],0.126 relative 10-mer count
same,binding signal,[2],0.00477 relative 10-mer count
same,binding signal,[3],0.00324 relative 10-mer count
CCCCCCACCC,binding signal,[1],0.415 relative 10-mer count
same,binding signal,[2],0.0187 relative 10-mer count
same,binding signal,[3],0.0036 relative 10-mer count
CACCCACCCC,binding signal,[1],0.325 relative 10-mer count
same,binding signal,[2],0.0153 relative 10-mer count
same,binding signal,[3],0.003 relative 10-mer count
CACCCCACCG,binding signal,[1],0.124 relative 10-mer count
same,binding signal,[2],0.00459 relative 10-mer count
same,binding signal,[3],0.00372 relative 10-mer count
ACCCCACCCC,binding signal,[1],0.277 relative 10-mer count
same,binding signal,[2],0.0101 relative 10-mer count
same,binding signal,[3],0.00324 relative 10-mer count
